Screens (PubChem BioAssay)
The entries come from a sample that favours hits as a whole.
Tg IFNy HTS: blocks Toxoplasma gondii growth in the presence of IFN-gamma | Toxoplasma gondii growth in IFN-gamma-treated host cells; stronger effect = lower value | activity change, negative = inhibition, % (test concentration not listed) | 69,000 compounds, 3.8% hits | AID 1259416; in the data active = activity change below about -70%, passing the limit was not always enough;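 note: host cells are HeLa cells infected with Toxoplasma gondii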
The depositor's hits bear a star.

SMILES	Tg IFNy HTS
Cc1nonc1CN(C)C(=O)c1cc(-c2ccncc2)nc2c(C)cccc12	-30.6
Cc1cccc(CN2C[C@H]3CN(c4ncc(F)cn4)C[C@H]3C2=O)n1	-0.7
COc1ccc(-c2n[nH]c(=S)n2Cc2ccccc2)cc1	52.7
S=C(Nc1ccc(Cl)cc1Cl)NC(Cn1ccnc1)c1ccccc1 (configuration not stated)	-35.4
C=CCN(Cc1ccc(F)cc1)C(=O)CC1C(=O)Nc2cc(C)cc(C)c21 (configuration not stated)	4.5
Cc1ccc(NC(=O)Cn2ncc3c(N4CCC(C)CC4)ncnc32)c(C)c1	15.4
O=C(OCc1ccccc1)N1CCOCCN(C(=O)OCc2ccccc2)CCOCC1	-15.0
O=C(Nc1ccc(F)cc1F)c1cncc(NS(=O)(=O)c2ccc(Br)cc2)c1	-32.7
Cc1oc(-c2ccc(C(=O)N(C)Cc3ccco3)cc2)nc1CN1CCN(c2ccccc2)CC1	34.8
Cc1onc(-c2ccc(Cl)cc2)c1-c1ccnc(SCC(=O)c2ccccc2)n1	-72.4*
COc1ccc(S(=O)(=O)N2CC3CCCC(C2)C3(O)c2cccnc2F)cc1 (configuration not stated)	36.7
Cc1cc2cc(NC(=O)CCc3ccc(S(N)(=O)=O)cc3)cc(Cl)c2o1	8.0
O=C(Nc1cc(C(F)(F)F)cc(C(F)(F)F)c1)Nc1sccc1Cl	-95.4*
N#Cc1c(N2C[C@@H]3NCCO[C@H]3C2)c(F)cc2c(=O)c(C(=O)O)cn(C3CC3)c12	-86.2*
CNc1nc(C2CCCCN2Cc2ccccc2-c2ccccc2OC)nc2c1CNCC2 (configuration not stated)	-51.7
Cc1nnc(-c2ccc3ccn(CC(=O)N4CCN(CCn5c(C)ccc5C)CC4)c3c2)o1	93.1
CN(C)C(=O)C1OC2(CCN(C(=O)c3ccco3)CC2)c2ccccc21 (configuration not stated)	7.2
Clc1ccc(CSc2n[nH]c(-c3ccccn3)n2)cc1	-62.4
COc1cccc(-c2ccc3c(c2)O[C@@H](CN(C)Cc2cccnc2)[C@@H](C)CN([C@H](C)CO)S3(=O)=O)c1	30.3
CCn1cc(CN2CCC(c3cc(=O)[nH]c(-c4ccc(OC)cc4)n3)CC2)cn1	38.7
CC(=O)N1CCC(N2CCC(c3nc(C)cc(Oc4ccccc4C)n3)C2)CC1 (configuration not stated)	-0.3
Cc1ccc2[nH]cc(-c3nccc(C(F)(F)F)n3)c2c1	-11.7
C=C(NC(=O)C(=C)NC(=O)c1csc(C2=N[C@H]3c4csc(n4)[C@H]4NC(=O)c5csc(n5)[C@H]([C@@](C)(O)[C@@H](C)O)NC(=O)[C@H]5CSC(=N5)/C(=C/C)NC(=O)[C@H]([C@@H](C)O)NC(=O)c5csc(n5)[C@]3(CC2)NC(=O)[C@H](C)NC(=O)C(=C)NC(=O)[C@H](C)NC(=O)[C@H](C(C)CC)N[C@@H]2C=Cc3c([C@H](C)O)cc(nc3[C@H]2O)C(=O)O[C@@H]4C)n1)C(N)=O (some centres not stated)	-55.7
CCOc1cc2ncc(C#N)c(Nc3ccc(F)c(Cl)c3)c2cc1NC(=O)/C=C/CN(C)C	-76.8*
CC(C)c1cc(C2CCCN2C(=O)c2ccc(NC(=O)C3CCC3)cc2)no1 (configuration not stated)	-4.7
SMILES	Tg IFNy HTS
Cc1ccsc1-c1nc(COc2ccc(N(C)S(C)(=O)=O)cc2)c(C)o1	0.7
CCS(=O)(=O)N1CCC2(CCC2NC(=O)c2cnccn2)CC1 (configuration not stated)	5.6
CCCCNC(=O)c1ccc(-c2nc(CN3CCc4ccccc43)c(C)o2)cc1	-66.4
Cc1oc(-c2ccc(NC(=O)Cc3ccc(F)cc3)cc2)nc1Cn1cccn1	11.2
Cc1cccc(N2CC[C@H]3[C@H](CO[C@H]3CNS(C)(=O)=O)C2)n1	-38.1
O=C(Nc1cccc(C(F)(F)F)c1)N1CCSCC1	-28.8
COc1ccc(S(=O)(=O)N(C)C[C@H]2OCCCC[C@H](C)Oc3ccc(NC(=O)Cc4ccccc4)cc3C(=O)N([C@H](C)CO)C[C@H]2C)cc1	-48.5
CCn1c(CC2CCN(S(=O)(=O)N3CCCCC3)CC2)nn(C)c1=O	-0.4
Cc1cccc(C(=O)N2CCC3(CC2)OC(C(=O)N2CCCC2)Cn2ccnc23)n1 (configuration not stated)	15.1
CC(=O)N1C2CN(Cc3ccc(C)o3)CC2C[C@@H]1C(=O)NCC1CC1 (some centres not stated)	-22.0
CC1(C)[C@H]2CC=C(CCNCc3nc(-c4ccco4)no3)[C@@H]1C2	21.5
Cc1ccccc1-c1cc(O)c2c(c1)CN(CCn1nccc1C)CCO2	-6.4
COc1ccc(CN2C[C@@H]3CCN(C(=O)c4ccno4)CC[C@H]3S2(=O)=O)cc1	-6.1
CCOc1cc2ncc(C#N)c(Nc3ccc(OCc4ccccn4)c(Cl)c3)c2cc1NC(=O)/C=C/CN(C)C	-81.3*
C=CCOC1C2CCC1N(C(=O)c1cccn1C)C2 (configuration not stated)	-67.0
CCCn1nc(C)c(CNc2nc(-c3cccnc3)nc3c2CCNC3)c1C	-50.8
Cc1ccc(C(=O)Nc2ccc(CN3CCN(C)CC3)c(C(F)(F)F)c2)cc1C#Cc1cnc2cccnn12	-78.6*
CN(C)C1CCN(C(=O)C2=NOC3(CCN(Cc4ccccc4)C3)C2)CC1 (configuration not stated)	-65.8
CC1(C)S[C@H](CNC(=O)Cc2ccccc2)N[C@H]1C(=O)O	6.5
OC(CNCc1ccccc1)Cn1c2ccc(Cl)cc2c2cc(Cl)ccc21 (configuration not stated)	-90.9*
C=CCO[C@H]1CN(c2ccc(C)nn2)[C@H]2CCCO[C@@H]12	0.4
CN1CCNC(=O)C12CCN(Cc1ccccc1OCc1ccccc1)CC2	-3.9
CC(=O)N1CC2(CCN(C(=O)Cc3ccc4c(c3)OCO4)CC2)CC1C(=O)O (configuration not stated)	3.5
COc1ccccc1-c1ccc2c(c1)[C@H]1[C@H](CCN1C(=O)C1CCC1)[C@H](CO)N2	-71.4*
COc1ccc(-c2nc3c(s2)CN(S(=O)(=O)c2cccc(Cl)c2)CC3)cc1	0.1
SMILES	Tg IFNy HTS
Cc1ccc(S(=O)(=O)N2CCC3(CC2)Nc2ccc(C)c(C)c2-n2cccc23)cc1	-38.4
CNC(=O)c1ccc(-c2ccnc3c2ccn3C)o1	60.8
COc1cc(C[C@H]2C(=O)OC[C@@H]2Cc2ccc(OC)c(OC)c2)ccc1O	-26.5
Cc1onc(-c2ccccc2)c1CNC(=O)NC1CCN(C(=O)OCc2ccccc2)CC1	-82.0*
CN(Cc1ccccc1)C(=O)c1nc(Nc2ccc(F)cc2)c2ccccc2n1	25.0
COc1ccc(C(=O)Nc2ccc(-c3nc(Cn4nc(C)c(C)c4C)c(C)o3)cc2)cc1	-92.7*
O=C1c2ccc3c4c(ccc(c24)C(=O)N1c1ccccn1)C(=O)N(c1ccccn1)C3=O	-89.8*
CC(C)CN(C[C@@H](O)[C@H](Cc1ccccc1)NC(=O)O[C@H]1CCOC1)S(=O)(=O)c1ccc(N)cc1	-2.1
CCOc1ccc2c(c1)C(c1ccc(F)cc1)=NNC(c1ccc(Cl)cc1)=N2	-34.5
Cc1nc2ccc(NC(=O)CN3CCC(O)(c4ccccn4)CC3)cc2[nH]1	3.0
Cc1ccc(S(=O)(=O)Nc2ccc3c(c2)C(=O)N([C@@H](C)CO)C[C@@H](C)[C@@H](CN(C)S(=O)(=O)c2cccs2)OCCCC[C@@H](C)O3)cc1	-99.3*
COCCN1[C@@H]2CCN(c3ncccn3)CC[C@@H]2Oc2ccccc2S1(=O)=O	-11.4
CCC(C(=O)N1CCN(c2ccccn2)CC1)n1c2ccccc2c2cnn(C)c(=O)c21 (configuration not stated)	-73.2*
CCOC(=O)c1cccc(P(C)(C)=O)c1	14.1
NC(=O)C1(N2CCCCC2)CCN(Cc2cc3n(n2)CCCNC3)CC1	6.5
CNC(=O)CC1CCN(C(=O)c2ccc3nsnc3c2)CC1	-66.2
CCc1cc(N(C)CCCO)nc(N2CCCC2)n1	18.9
CSc1ccc(C2c3[nH]c4ccccc4c3CCN2C(=O)c2cccc(C)c2)cc1 (configuration not stated)	-114.6*
O=C(NCCN1CCCCCC1)c1nc(-c2ccc(Cl)cc2)n2c1CCCCC2	-56.1
O=S(=O)(c1ccc2c(c1)OCCO2)N1CCOC(c2nc(-c3cccs3)no2)C1 (configuration not stated)	9.2
Cc1cccc(C(=O)NCCc2csc(-c3cccc(F)c3)n2)c1	-74.6*
